Reference: PubChem BioAssay (EPA / NIEHS)
Results filed as inconclusive are left out. Calls of active or inactive are those of the source. Rule for the calls, unless noted: active = hit-call score of the fitted dose curve at least 0.9, where 1 is the maximum; inactive = score below 0.9.

Tests used:
[1] = Tanguay_ZF_120hpf_EDEM: Oregon State University Tanguay Lab 120 Hour Post-fertilization zebrafish Assay for Edema Malformation (AID 2284400)
How it was run: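 Dechorionated Tropical 5D wild-type embryos, one per well, statically exposed from 6 to 120 hpf at 28C in 0.64% DMSO. Edema scored present/absent by brightfield microscopy at 120 hpf; dead embryos not scored; fit versus DMSO.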

[2] = Tanguay_ZF_120hpf_MUSC: Oregon State University Tanguay Lab 120 Hour Post-fertilization zebrafish Assay for Muscle Malformation (AID 2284401)
How it was run: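 Dechorionated Tropical 5D wild-type zebrafish embryos exposed statically from 6 to 120 hpf at 28C, one per well, in 0.64% DMSO. Muscle malformation scored present/absent by brightfield microscopy at 120 hpf, fitted against DMSO.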

[3] = Tanguay_ZF_120hpf_TCHR: Oregon State University Tanguay Lab 120 Hour Post-fertilization zebrafish Assay for Touch Responsive (AID 2284403)
How it was run: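 Dechorionated Tropical 5D wild-type zebrafish embryos, one per well from 6 hpf, were statically exposed to 120 hpf at 28 °C (0.64% DMSO). Touch response was scored present/absent at 120 hpf and not scored in dead larvae.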

[4] = CCTE_Padilla_ZF_Score.Craniofacial: CCTE's 144 Hour Post-fertilization zebrafish Assay Score for Craniofacial Malformation, Padilla Lab (AID 2284405)
How it was run: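 Wild-type zebrafish embryos (with chorions), one per well in 10% Hanks', were dosed at 6–8 hpf in sealed plates and kept at 26C. They were rinsed at 5 dpf. At 6 dpf two blinded assessors scored craniofacial malformations by brightfield stereomicroscopy.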

[5] = CCTE_Padilla_ZF_Score.Edema: CCTE's 144 Hour Post-fertilization zebrafish Assay Score for Edema Malformation, Padilla Lab (AID 2284406)
How it was run: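 Wild-type zebrafish embryos, one per well in Hanks' solution, dosed at 6-8 hpf, sealed and reared at 26C on a 14:10 h cycle; rinsed on 5 dpf. At 6 dpf, blinded assessors scored edema by stereomicroscopy.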

[6] = CCTE_Padilla_ZF_Score.Spine: CCTE's 144 Hour Post-fertilization zebrafish Assay Score for Spine Malformation, Padilla Lab (AID 2284407)
How it was run: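 Wild-type zebrafish embryos, one per well in Hanks' solution, dosed at 6–8 hpf in sealed plates at 26C, 14:10 h light:dark; rinsed at 5 dpf. Two blinded assessors scored spinal defects by stereomicroscopy at 6 dpf; fitted versus DMSO.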

[7] = CCTE_Padilla_ZF_Score.Position: CCTE's 144 Hour Post-fertilization zebrafish Assay Score for Position, Padilla Lab (AID 2284409)
How it was run: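 Wild-type zebrafish embryos (with chorions) exposed singly from 6–8 hpf in sealed wells of Hanks' solution at 26C, rinsed at 5 dpf. At 6 dpf, blinded assessors scored abnormal water-column position by brightfield stereomicroscopy, relative to DMSO.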

[8] = CCTE_Padilla_ZF_Score.Living: CCTE's 144 Hour Post-fertilization zebrafish Assay Score for Viability, Padilla Lab (AID 2284410);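 note: larval death at 6 dpf judged by absent heartbeat or coagulation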
How it was run: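 Wild-type zebrafish embryos were exposed singly from 6–8 hpf in sealed wells of Hanks' solution at 26C, then rinsed at 5 dpf. At 6 dpf, blinded assessors scored mortality (no heartbeat or coagulation) by stereomicroscopy, fitted against DMSO.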

[9] = CCTE_Padilla_ZF_Score.Tail: CCTE's 144 Hour Post-fertilization zebrafish Assay Score for Tail Malformation, Padilla Lab (AID 2284414)
How it was run: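 Wild-type zebrafish embryos, one per well in 200 uL 10% Hanks', dosed at 6-8 hpf, sealed, and kept at 26 C on a 14:10 h light cycle. Chemical was rinsed out at 5 dpf. Blinded brightfield scoring of tail defects followed at 6 dpf.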

[10] = CCTE_Padilla_ZF_Score.Blood_pooling: CCTE's 144 Hour Post-fertilization zebrafish Assay Score for Blood Pooling, Padilla Lab (AID 2284415)
How it was run: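 Wild-type outbred zebrafish embryos, one per well in 10% Hanks', exposed from 6–8 hpf in sealed plates at 26C on 14:10 h light:dark, rinsed at 5 dpf. Blinded stereomicroscope scoring of blood pooling at 6 dpf; gain-of-signal versus DMSO.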

[11] = CCTE_Padilla_ZF_Score.Any: CCTE's 144 Hour Post-fertilization zebrafish Assay Score for Any Mortality or Malformation, Padilla Lab (AID 2284416)
How it was run: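 Wild-type zebrafish embryos with chorions, one per well in 10% Hanks' from 6–8 hpf, dosed in sealed plates at 26 C, 14:10 h light:dark; rinsed at 5 dpf; blinded scoring at 6 dpf for death or malformation, versus DMSO.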

TTR (gene 7276) = test: CCTE_GLTED_hTTR_0.125uM: CCTE's human Transthyretin (hTTR) Inhibition Assay, with 0.125uM TTR, Great Lakes Toxicology and Ecology Division (GLTED) Lab (AID 2284431);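 note: hits lower the fluorescence signal relative to DMSO baseline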
How it was run: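 TTR 0.125uM + test chemical, 2 h; ANSA probe displacement; ex 380/em 475 fluorescence; signal loss vs DMSO control.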

[12] = system: SRY-box transcription factor 17 (SOX17) Protein Expression, Deisenroth Lab, SOX17 (gene 64321); test: CCTE_Deisenroth_DEVTOX-GLR_Endo_SOX17: CCTE's DevTox GLR-Endo Assay Evaluation of SRY-box transcription factor 17 (SOX17) Protein Expression, Deisenroth Lab (AID 2284413)
How it was run: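 Seed RUES2-GLR cells 24 h; start endoderm differentiation; dose at 0 and 24 h (1 nM - 200 uM, 10 points); fix at 48 h, stain nuclei, image 5 fields/well; compute SOX17+/total cells vs 0.2% DMSO.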

[13] = system: Brachyury (BRA) Protein Expression, TBXT (gene 6862); test: CCTE_Deisenroth_DEVTOX-GLR_Endo_BRA: CCTE's DevTox GLR-Endo Assay Evaluation of Brachyury (BRA) Protein Expression, Deisenroth Lab (AID 2284417)
How it was run: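 RUES2-GLR human pluripotent cells, seeded 24 h, then differentiated 48 h in defined media with two chemical exposures 24 h apart (10-point series, 1 nM - 200 uM). Fixed, nuclear-stained, imaged; endpoint is percent BRA+ cells minus 0.2% DMSO control.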

[14] = CCTE_Deisenroth_DEVTOX-GLR_Endo_CellCount: Viability Assessment in CCTE's DevTox GLR-Endo Assay, Deisenroth Lab (AID 2284420)
How it was run: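 Nuclei counted by fluorescence microscopy as a surrogate for cell number, expressed as percent change relative to 0.2% DMSO control. Human RUES2-GLR cells, 48 h differentiation, dosed twice; 1 nM - 200 uM series.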

[15] = system: SRY-box transcription factor 17 (SOX17) Protein Expression, Deisenroth Lab, SOX17 (gene 64321); test: CCTE_Deisenroth_DEVTOX-GLR_Pluri_SOX17: CCTE's DevTox GLR-Pluri Assay Evaluation of SRY-box transcription factor 17 (SOX17) Protein Expression, Deisenroth Lab (AID 2284427; active = hit-call score of the fitted dose curve at least 0.9, where 1 is the maximum)
How it was run: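 Readout: percent SOX17+ cells (SOX17+ count/cell count) by high-content imaging of an inducible fluorescent reporter, corrected for 0.2% DMSO solvent control. RUES2-GLR cells, 48 h differentiation, dosed twice at 24 h intervals, 1 nM - 200 uM.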

[16] = system: SRY-box transcription factor 2 (SOX2) Protein Expression, Deisenroth Lab, SOX2 (gene 6657); test: CCTE_Deisenroth_DEVTOX-GLR_Pluri_SOX2: CCTE's DevTox GLR-Pluri Assay Evaluation of SRY-box transcription factor 2 (SOX2) Protein Expression, Deisenroth Lab (AID 2284428)
How it was run: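 RUES2-GLR (human pluripotent), 48 h post-dosing, 2 exposures q24h, 1 nM–200 uM 10-pt. Fixed, nuclear dye, high-content imaging 5 fields/well. Endpoint: % SOX2+ cells (SOX2+/total count) vs 0.2% DMSO; n≥4.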

[17] = system: Brachyury (BRA) Protein Expression, Deisenroth Lab, TBXT (gene 6862); test: CCTE_Deisenroth_DEVTOX-GLR_Pluri_BRA: CCTE's DevTox GLR-Pluri Assay Evaluation of Brachyury (BRA) Protein Expression, Deisenroth Lab (AID 2284429; active = hit-call score of the fitted dose curve at least 0.9, where 1 is the maximum)
How it was run: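 An inducible fluorescent BRA reporter in RUES2-GLR cells tracks mesoderm differentiation. Compounds (10 concentrations, 1 nM - 200 uM) are dosed twice within a 48-h differentiation. The endpoint subtracts the 0.2% DMSO control from percent BRA+ cells.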

[18] = CCTE_Deisenroth_DEVTOX-GLR_Pluri_CellCount: Viability Assessment in CCTE's DevTox GLR-Pluri Assay Evaluation of Total Cell Counts, Deisenroth Lab (AID 2284430)
How it was run: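 RUES2-GLR human pluripotent cells, seeded 24 h, then differentiated 48 h with two chemical exposures 24 h apart; 10-point series 1 nM - 200 uM. Fixed, nuclear-stained, imaged (5 fields/well); nuclei count as % change vs 0.2% DMSO.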

Measured: AC50

FC(F)(F)C(F)(C(F)(F)F)C(F)(F)C(F)(F)CC1CO1 (configuration not stated)
not listed: TTR (gene 7276) | [12] | [13] | [14] | [15] | [16] | [17] | [18]
inactive: all other assays above

CO/N=C(/C(=O)OC)c1ccccc1COc1ccccc1C
active: TTR (gene 7276) 3.22 µM

CCCCc1ccc(O)cc1
active: TTR (gene 7276) 6.48 µM

NC(=O)C(F)(F)C(F)(F)F
not listed: TTR (gene 7276) | [12] | [13] | [14] | [15] | [16] | [17] | [18]
inactive: all other assays above

CC(O)C(F)(F)C(F)(F)F (configuration not stated)
not listed: TTR (gene 7276) | [12] | [13] | [14] | [15] | [16] | [17] | [18]
inactive: all other assays above

O=S(=O)(F)C(F)(F)C(F)(F)C(F)(F)C(F)(F)C(F)(F)C(F)(F)C(F)(F)C(F)(F)F
not listed: TTR (gene 7276) | [12] | [13] | [14] | [15] | [16] | [17] | [18]
inactive: all other assays above

OCC(F)(F)OC(F)(F)C(F)(F)OC(F)(F)CO
not listed: TTR (gene 7276) | [12] | [13] | [14] | [15] | [16] | [17] | [18]
inactive: all other assays above

O=C(O)C(F)(F)OC(F)(F)C(F)(F)OC(F)(F)C(=O)O
not listed: TTR (gene 7276) | [12] | [13] | [14] | [15] | [16] | [17] | [18]
inactive: all other assays above

CCCCCCCc1ccc(O)cc1
active: TTR (gene 7276) 0.736 µM

OCC(F)(F)OC(F)(F)C(F)(F)OC(F)(F)C(F)(F)OC(F)(F)CO
inactive: [3] | [4] | [5] | [6] | [7] | [9] | [10] | [11]
active: [1] 28.9 µM | [2] 36.7 µM | [8] 32.1 µM

OCC(F)(F)OC(F)(F)C(F)(F)OC(F)(F)C(F)(F)OC(F)(F)F
active: [4] 20.2 µM | [5] 73.7 µM | [7] 34.4 µM | [8] 88.8 µM | [9] 20.2 µM | [11] 27.5 µM
inactive: [1] | [2] | [3] | [6] | [10]

O=S(=O)(c1ccc(O)cc1)c1ccc(O)cc1
active: TTR (gene 7276) 19.9 µM

O=C(O)C(F)(F)OC(F)(F)C(F)(F)OC(F)(F)F
not listed: TTR (gene 7276) | [12] | [13] | [14] | [15] | [16] | [17] | [18]
inactive: all other assays above

C=CC(=O)OCC(F)(F)C(F)F
active: [2] 54.6 µM | [5] 8.88 µM | [8] 20.7 µM | [11] 9.85 µM
inactive: [1] | [3] | [4] | [6] | [7] | [9] | [10]

O=C(O)C(F)(F)C(F)(F)C(=O)O
not listed: TTR (gene 7276) | [12] | [13] | [14] | [15] | [16] | [17] | [18]
inactive: all other assays above

O=c1ssc(Cl)c1Cl
active: TTR (gene 7276) 0.578 µM

O=P1(N(CCCl)CCCl)NCCCO1 (configuration not stated)
inactive: [12] | [13] | [14] | [15] | [16] | [17] | [18]

CCC(C)(C)c1ccc(O)cc1
active: TTR (gene 7276) 14.4 µM

COC(=O)C(F)(F)C(F)(F)OC(F)(C(F)(F)F)C(F)(F)OC(F)=C(F)F (configuration not stated)
not listed: TTR (gene 7276) | [12] | [13] | [14] | [15] | [16] | [17] | [18]
inactive: all other assays above

O=C(O)C=CC(F)(C(F)(F)F)C(F)(F)F
not listed: TTR (gene 7276) | [12] | [13] | [14] | [15] | [16] | [17] | [18]
inactive: all other assays above

O=C(O)C(F)(OC(F)(F)C(F)(F)C(F)(F)F)C(F)(F)F (configuration not stated)
not listed: TTR (gene 7276) | [12] | [13] | [14] | [15] | [16] | [17] | [18]
inactive: all other assays above
